# RORgamma inh – ROR gamma (mouse) transcription inhibition. P51450. Drosophila S2 Gal4-RORgamma UAS-luciferase reporter, 20 h. Potency, µM (doses to about 53.6 µM), inactives show at the highest dose activity change, negative = inhibition, usual class: inhibitors. 310,000 compounds, 5.4% hits; also: potency is read from the fitted curve at half-maximal effect; nearly all actives have a fitted effect of over 60% in size
# Target sequence (P51450 whole entry, looked up, the tested form may be a part): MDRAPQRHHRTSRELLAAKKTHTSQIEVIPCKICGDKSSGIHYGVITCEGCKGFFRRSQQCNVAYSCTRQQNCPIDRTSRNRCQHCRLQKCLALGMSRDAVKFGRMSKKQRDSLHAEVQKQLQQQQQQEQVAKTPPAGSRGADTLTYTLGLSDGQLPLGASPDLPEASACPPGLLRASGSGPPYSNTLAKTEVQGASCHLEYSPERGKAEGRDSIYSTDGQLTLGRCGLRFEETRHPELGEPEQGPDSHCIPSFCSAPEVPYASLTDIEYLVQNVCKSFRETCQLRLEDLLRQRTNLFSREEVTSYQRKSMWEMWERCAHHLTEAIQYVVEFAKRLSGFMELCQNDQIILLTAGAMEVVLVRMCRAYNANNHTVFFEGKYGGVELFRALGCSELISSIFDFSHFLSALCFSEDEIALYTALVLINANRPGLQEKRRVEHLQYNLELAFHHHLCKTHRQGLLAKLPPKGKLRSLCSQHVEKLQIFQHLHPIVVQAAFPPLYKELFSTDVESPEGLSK
#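 Using a luciferase readout, inhibitors were identified by reduced reporter activity in Drosophila cells coexpressing a copper-inducible Gal4–ROR gamma fusion and UAS-driven Photinus luciferase, incubated 20 hr after 700 uM copper sulfate.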
# ELG1 DNA repair – blocks ELG1-dependent DNA repair in HEK293T cells. HEK293T ELG1-luciferase reporter, luminescence, 16 h; DNA damage induced by 5-fluorouridine. Potency, µM (doses to about 46.1 µM), for inactives: top-dose activity change, negative = inhibition, actives largely listed as inhibitors. 330,000 compounds, 2.3% hits. AID 504467; also: potency is read from the fitted curve at half-maximal effect; nearly all actives have a fitted effect of over 55% in size
#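 5-Fluorouridine DNA damage + compound/DMSO, 2,000 cells/well, 16 h, 37 °C/5% CO2. ONE-Glo, 30 min RT, luminescence. Readout = decrease in reporter signal.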
# IL1B secr inh – blocks inflammasome-driven IL-1 beta release; THP-1 LPS/ATP IL-1B secretion, AlphaLISA, 16 h; active compounds read low; activity change, % at 57.5 µM; AID 743279; 360,000 compounds, 4.7% hits; in the data active = activity change below about -50%; inconclusive = mostly about -30% to -49%
#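 THP-1 cells pretreated 1 hr with compounds (up to 57.5 uM final), then stimulated with LPS (250 ng/mL final) plus ATP (1.25 mM final); secreted IL-1B measured by AlphaLISA after 16 hr, decreased signal indicating inhibition.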
# TDP1 cell CPT – growth inhibition of DT40 Tdp1-/-;hTDP1 cells with camptothecin (screen for TDP1 inhibitors); chicken DT40 Tdp1-/-;hTDP1 cells + 20 nM CPT, ATP luminescence, 48 h; Potency, µM (highest dose often 46.2 µM), for inactives: at the top dose activity change, negative = growth inhibition, hits mostly inhibitors; 420,000 compounds, 12% hits; also: potency is read from the fitted curve at half-maximal effect; nearly all actives have a fitted effect of over 55% in size
#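 Chicken DT40 Tdp1-/- cells stably complemented with human TDP1 were seeded at 400 cells/well in medium containing 20 nM camptothecin, exposed to pin-transferred compounds, and grown at 37 °C for at least 48 hr. Viability was read as ATP luminescence.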
# TDP1 cell noCPT – qHTS for Inhibitors of human tyrosyl-DNA phosphodiesterase 1 (TDP1): qHTS in cells in absence of CPT. DT40 Tdp1-/- hTDP1 cells, no CPT, ATP luminescence, 48 h. 420,000 compounds, 15% hits. Potency, µM (series often up to 46.2 µM), inactives show top-dose activity change, negative = growth inhibition, hits mostly inhibitors; also: potency is read from the fitted curve at half-maximal effect; nearly all actives have a fitted effect of over 55% in size
#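 Chicken DT40 Tdp1-/- cells complemented with human TDP1, screened without camptothecin (DMSO vehicle only), 400 cells/well. Compounds pin-transferred, cells incubated at 37 °C for at least 48 hr. Growth read as ATP-dependent luminescence (CellTiter-Glo, 30 min at RT).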
# Gal4-VP16 FLuc – inhibits Gal4-VP16 luciferase reporter, ROR gamma counter-screen. Drosophila S2 Gal4-VP16 UAS-luciferase, luminescence, 20 h. Potency, µM (series often up to 53.6 µM), inactives show at the highest dose activity, negative = inhibition, usual class: inhibitors. 310,000 compounds, 3.5% hits. AID 2546;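 also: Gal4-VP16 expression switched on by copper sulfate through the metallothionein promoter; potency is read from the fitted curve at half-maximal effect; nearly all actives have a fitted effect of over 50% in size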
# Starred values were filed as active, the others as inactive; ? = inconclusive; · = no result shown; ! = repeats disagree; [ ] = remark or other dose. The list is not random: actives were taken first. Their share in the collection is about 21%. Unless noted, calls follow the shape of the dose curve; as a rule, active = well fitted curve in the direction sought with a large enough effect; inconclusive = small, poorly fitted or top-dose-only effect, or another doubt; inactive = no such curve, though single readings can be large; an effect the other way counts as inactive or inconclusive. % is scaled to controls: 0 for no effect and ±100 for the full control effect.
SMILES,RORgamma inh,ELG1 DNA repair,IL1B secr inh,TDP1 cell CPT,TDP1 cell noCPT,Gal4-VP16 FLuc
CN(C)c1ccc(N/C=C/C(=O)c2ccc(F)cc2)cc1,10µM*,?,-29,?,?,?
Cc1ccc(Cl)cc1N1CCN(C(=O)c2cc3c(=O)n(C)c4ccccc4c3s2)CC1,·,·,·,8%,2%,·
Cc1ccc2nc(N(CCCN(C)C)C(=O)CCc3ccccc3)sc2c1,?,13%,·,?,?,-28%
C/C(O)=C(\C#N)c1nc2ccccc2[nH]1,?,-6%,-2,-5%,?,14µM*
COc1ccc(NC(=O)CN(C)C(=O)COc2ccccc2Cc2ccccc2)cc1,·,?,-3,26µM*,18µM*,·
COCc1[nH]nc2c1C(c1sccc1C)C(C#N)=C(N)O2 (stereo not given),-3%,?,-81*,-15%,?,-1%
CCOc1ccc(/C=N/Nc2ccccc2)cc1,25%,28%,23,?,15µM*,-10%
O=C([C@@H]1CCCN1C(=O)c1cccs1)N1CCN(S(=O)(=O)c2cccc(F)c2)CC1,·,7%,8,-16%,0%,·
COc1ccc(CCNCC(O)COc2ccc(Cl)cc2)cc1OC (stereo not given),-11%,-4%,?,?,-17%,-6%
Cn1c(SCC(=O)NC(C)(C)C)nnc1-c1ccc(C(C)(C)C)cc1,-7%,?,21,?,23µM*,?
CCOC(=O)[C@]12CCCC=C1N(CCC1=CCCCC1)C(=O)[C@H](CC(=O)NCc1ccc(OC)c(OC)c1)C2,·,·,-14,15µM*,15µM*,·
CC(=O)Nc1ccc(C(=O)CSc2nnc(Cn3nnc4ccccc43)n2C)cc1,-13%,4%,13,?,-10%,8%
COc1ccccc1N1CCN(C2CCCN(C(=O)CCN3CCCCO3)C2)CC1 (stereo not given),-1%,8%,30,2%,16%,1%
COc1ccc(/C=N/NC(=O)c2ccc(OC)c(OC)c2)cc1COc1c(F)c(F)c(F)c(F)c1F,0%,-2%,32,16µM*,?,?
CC(=O)c1ccc(NC(=O)CCCN2C(=O)/C(=C/C(C)=C/c3ccccc3)SC2=S)cc1,11µM*,-15%,-66*,?,23µM*,?
CC(=O)c1cccc(NC(=O)c2cc3ccccn3n2)c1,8.9µM*,?,-19,-22%,?,?
COc1ccc(-c2cc(-c3nnc(COC(=O)c4ccncc4)o3)c3ccccc3n2)cc1OC,-8%,18µM*,?,-28%,9.2µM*,0%
CCNC(=O)C1(C)CCCN1Cc1cccc(C(F)(F)F)c1 (stereo not given),·,·,31,18µM*,18µM*,·
COc1ccc(NC(=O)c2cc(-c3ccccc3O)n[nH]2)cc1Cl,-10%,?,-9,-15%,?,5%
CCCc1nc2ccc(Br)cn2c1Cc1ccccc1OC,·,·,2,1.5µM*,0.82µM*,·
O=C(COC(=O)c1cccs1)Nc1nc(-c2ccccc2)cs1,8%,?,-5,3%,?,1%
CS/C(=C\[N+](=O)[O-])Nc1ccc(F)cc1,-16%,·,0,-25%,-13%,-2%
O=C(Nc1ccc2c(c1)OCCO2)C1CCCN(S(=O)(=O)c2cccs2)C1 (stereo not given),43%,?,7,13µM*,?,2%
COc1cccc2cc(C(=O)N(Cc3cccs3)Cc3cccs3)c(=O)oc12,·,·,·,-7%,?,·
COc1ccc(-c2csc(NC(=O)CSc3nc4ccccc4c(=O)[nH]3)n2)cc1,?,?,64,?,?,-24%
SMILES,RORgamma inh,ELG1 DNA repair,IL1B secr inh,TDP1 cell CPT,TDP1 cell noCPT,Gal4-VP16 FLuc
Nc1ccn(C2CCCO2)c(=O)n1 (stereo not given),·,·,0,12%,0%,·
Cc1oc2ncn(C)c(=O)c2c1C(=O)Nc1ccccn1,·,·,·,16%,0%,·
Cc1ccc(S(=O)(=O)C2(C(=O)Nc3nccs3)CC2)cc1,?,6%,18,?,?,?
O=C(CSc1nnc2scc(-c3ccccc3)n12)N1CCN(Cc2ccccc2)CC1,8.9µM*,-10%,?,-28%,?,-8%
Cc1ccc(OCc2cc(C(=O)Nc3ccccc3)oc2C)cc1,9%,?,-8,-5%,-13%,-1%
O=C(NN=C1CCCC1)c1ccc([N+](=O)[O-])cc1,11µM*,12%,8,-8%,-15%,0%
CCCN(C(=O)c1cc2c(s1)-c1c(C)cccc1OC2)c1ccc(OCC)cc1,·,·,·,5.2µM*,5.2µM*,·

# Compound activity: PubChem BioAssay, National Center for Advancing Translational Sciences (NCATS)
